Screening data: PubChem, NMMLSC
MEKK3 PB1 HTS – MEKK3-MEK5 PB1 interaction, increase or decrease. bead-based flow cytometry, Alexa488-MEK5 binding to MEKK3; actives lie on both sides; 0 = blocked by unlabeled MEK5, 100 = vehicle. hit rate 1.4% among 290,000. binding response (% of control), % at 10 µM. AID 1529. Q99759;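 active = binding response more than 3 SD above or below the average of its plate-row segment, actives on both sides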;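 note: Alexa488 bead fluorescence after subtracting the streptavidin-only scavenger bead signal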
Target sequence (Q99759 whole entry, looked up): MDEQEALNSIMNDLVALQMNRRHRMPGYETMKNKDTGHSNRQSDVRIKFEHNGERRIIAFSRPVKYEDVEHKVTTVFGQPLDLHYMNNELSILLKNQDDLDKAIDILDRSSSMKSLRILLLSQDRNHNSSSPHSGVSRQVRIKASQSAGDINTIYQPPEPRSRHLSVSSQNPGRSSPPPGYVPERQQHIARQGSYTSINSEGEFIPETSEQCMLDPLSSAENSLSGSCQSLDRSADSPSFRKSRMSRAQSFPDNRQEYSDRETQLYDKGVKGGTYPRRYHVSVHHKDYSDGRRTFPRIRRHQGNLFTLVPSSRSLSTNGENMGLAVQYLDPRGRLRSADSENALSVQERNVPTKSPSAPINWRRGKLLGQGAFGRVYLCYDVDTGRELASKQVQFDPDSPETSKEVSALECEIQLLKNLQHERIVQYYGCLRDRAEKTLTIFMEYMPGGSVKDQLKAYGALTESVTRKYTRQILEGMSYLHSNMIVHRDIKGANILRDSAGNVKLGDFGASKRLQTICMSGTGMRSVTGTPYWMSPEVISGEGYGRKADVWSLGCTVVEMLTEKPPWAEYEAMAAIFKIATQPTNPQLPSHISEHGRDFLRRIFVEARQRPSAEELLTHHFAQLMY
GRK2 aptamer HTS – inhibitors of human GRK2 displacing RNA aptamer | P25098 | bead flow cytometry, FAM-aptamer displacement from GRK2 | inhibition of aptamer binding, % at 10 µM | hit rate 0.59% among 330,000 | AID 488847;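 active = inhibition of aptamer binding above 40%, roughly 3 SD of noise, on plates passing a quality check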;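 note: median bead fluorescence of bound FAM aptamer so fluorescent compounds give negative values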
MEKK2 mut-MEK5 – signal of MEK5 binding to mutant human MEKK2 PB1 domain. bead flow cytometry, Alexa488-MEK5 binding to MEKK2 mutant. percent response, % at 10 µM. hit rate 0.35% among 290,000. AID 1530; in the data active = percent response above about 24%, passing the limit was not always enough
MEKK2 WT-MEK5 – raises or lowers MEK5 binding to wildtype human MEKK2 PB1 domain; Q9Y2U5; bead flow cytometry, Alexa488-MEK5 binding to MEKK2 WT; actives lie on both sides; binding response (% of control), % at 10 µM; hit rate 1.1% among 290,000; AID 1531; in the data active = binding response below about 67% or above about 130%
MEKK2wt confirm – raises or lowers MEK5 binding to wildtype human MEKK2, retest; shares compounds with MEKK3 PB1 HTS; bead flow cytometry, Alexa488-MEK5 binding to MEKK2 WT; actives lie on both sides; binding response (% of control), % at 10 µM; hit rate 2.4% among 5,900; in the data active = binding response below about 16% or above about 210%; inactive = in between
MEKK2mut confirm – signal of MEK5 binding to mutant human MEKK2, retest. shares compounds with MEKK3 PB1 HTS. bead flow cytometry, Alexa488-MEK5 binding to MEKK2 mutant. percent response, % at 10 µM. hit rate 2% among 5,900. AID 1893; in the data active = percent response mostly above about 71%, no sharp cut-off; inactive = mostly below about 38%;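 note: higher means compound restores mutant binding toward wildtype level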
MEKK3-MEK5 inh – MEKK3-MEK5 PB1 inhibition, single concentration confirmation; hit rate 1.8% among 5,900; binding response (% of control), % at 10 µM; bead flow cytometry, Alexa488-MEK5 binding to MEKK3; stronger effect = lower value; shares compounds with MEKK3 PB1 HTS;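 active = binding response below 72% of control, or above a set upper limit, though filed actives all read lower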;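 note: 100% = DMSO only wells and 0% = binding blocked by excess unlabeled MEK5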
Numbers without * were called inactive; x = no result given; [ ] = another dose, or the depositor's remark. Most compounds without a hit are left out; they make up all but 2.5% or so of the library.

SMILES	MEKK3 PB1 HTS	GRK2 aptamer HTS	MEKK2 mut-MEK5	MEKK2 WT-MEK5	MEKK2wt confirm	MEKK2mut confirm	MEKK3-MEK5 inh
CN1C(=O)C2(C(C#N)=C(N)Oc3n[nH]c(-c4ccc(Cl)cc4)c32)c2ccccc21 (stereo not drawn)	104	4	1	102	x	x	x
CCCC(=O)Nc1nc2nc(-c3ccccc3)cc(-c3ccccc3)n2n1	0.0*[inhibitor]	1	-17	0.0*[inhibitor]	103	9	106
O=C(Nc1cc(S(=O)(=O)N2CCOCC2)ccc1N1CCOCC1)c1cc(=O)[nH]c2ccccc12	95	5	-8	87	x	x	x
CC(OC(=O)c1cccc(-n2cnnn2)c1)C(=O)Nc1ccccc1F (stereo not drawn)	x	1	x	x	x	x	x
O=C(O)CCC(=O)c1ccc(-c2ccccc2)cc1	67*[inhibitor]	2	2	32*[inhibitor]	102	-7	99
O=C(COC(=O)COc1ccccc1[N+](=O)[O-])Nc1ccc2c(c1)OCO2	x	2	x	x	x	x	x
Cc1cc(C)c(CN2CCC(CO)(CCOc3ccccc3)CC2)cc1C	107	0	17	129	x	x	x
CN(C)c1ccc(C(=S)N2CCOCC2)cc1	100	0	-2	93	x	x	x
CS(=O)(=O)c1cnc(-c2cccnc2)nc1N	104	0	2	102	x	x	x
COc1ccccc1N1CCN(C(=O)CSc2ncccc2-c2nc3ccccc3[nH]2)CC1	100	4	6	97	x	x	x
CC(C)CCn1c(Br)nc2c1c(=O)n(CC(N)=O)c(=O)n2C	2.0*[inhibitor]	0	-15	2.0*[inhibitor]	99	-3	99
O=C1CCN(Cc2ccccc2)C=C1c1ccc2ccccc2c1	x	0	x	x	x	x	x
COC(=O)c1cc2cc(NS(=O)(=O)c3ccc(C)cc3)ccc2s1	100	0	-4	98	x	x	x
CCN1CCN(C(c2ccc(OC)cc2)c2nnnn2Cc2ccc3c(c2)OCO3)CC1 (stereo not drawn)	144*	0	7	132	100	1	101
Cc1ccc(C(=O)NC(=S)Nc2nc(-c3cccc([N+](=O)[O-])c3)cs2)c(Cl)c1	45*[inhibitor]	4	-16	51	103	-2	103
C/C(=N\NC1=NCCN1)c1ccc(N)c([N+](=O)[O-])c1	46*[inhibitor]	0	-31	59	108	5	105
COc1ccc(C2CC2/C(C)=N/OC(=O)c2ccc(F)cc2)cc1 (stereo not drawn)	141*	0	4	125	108	9	109
COc1cc([N+](=O)[O-])cc2cc(C(=O)NC(C)(C)C)c(=O)oc12	106	1	9	108	x	x	x
CSc1nc(Cl)cc(N(CCO)CCO)n1	103	1	25*	105	96	0	101
CN(C)CCCNc1nc2sc3c(c2c(=O)n1CCc1ccccc1)CCCCC3	111	0	49	183*	166	45	108
O=C(CCC1CCCC1)N1CCN(C(=O)COc2ccccc2)CC1	75*[inhibitor]	1	-9	87	96	-10	101
CSc1nc2nc3c(cc2c(=O)n1-c1ccc(C)cc1)COC(C)(C)C3	129*	0	29	116	100	-2	104
S=c1[nH]nc(-c2ccc(Cl)cc2)n1CCCN1CCOCC1	118	4	431*	119	100	-6	103
CC(C)N=C(N)N=C(N)Nc1ccc(Cl)cc1	x	0	x	x	x	x	x
CNC(=O)CCc1[nH]c2ccccc2c1Sc1ccccc1	160*	0	1	105	100	-2	101
SMILES	MEKK3 PB1 HTS	GRK2 aptamer HTS	MEKK2 mut-MEK5	MEKK2 WT-MEK5	MEKK2wt confirm	MEKK2mut confirm	MEKK3-MEK5 inh
Cc1ccc(NC(=O)CN2C(=O)N/C(=C/c3ccc(C)o3)C2=O)cc1	79	0	-10	80	x	x	x
CC(C)c1ccc(-n2cnn(-c3ncccc3[N+](=O)[O-])c2=O)cc1	103	4	-5	98	x	x	x
c1ccc(CSc2ccc(-c3cccs3)nn2)nc1	105	3	0	103	x	x	x
CCCOc1ccc(/C(CC)=N/NC(=O)C2(C)CC2(Br)Br)cc1 (stereo not drawn)	97	0	-2	103	x	x	x
CC[C@@H](C)[C@H](CNC)NC[C@@H](Cc1cccc2ccccc12)NCCc1cccc(C(F)(F)F)c1	114	6	74*	318*	247*	101*	113
Cc1cc(C(=O)NC2=NCCS2)c2ccccc2n1	132*	0	5	118	105	5	106
COc1ccc(CCC(C)NCCc2ccc(Cl)cc2Cl)cc1 (stereo not drawn)	105	0	17	152*	125	13	103
CCOC(=O)c1ccc(S(=O)(=O)NNC(=O)COc2cccc(C)c2)cc1	102	0	1	99	x	x	x
CSc1nc2sc3c(c2c(=O)n1C)CCCC3	87	2	-2	88	x	x	x
CC1=NN(c2ccc(S(=O)(=O)O)cc2Cl)C(=O)C1	102	1	-10	88	x	x	x
CC(c1ccccc1)C1OCC(C[N+]2(C)CCCCC2)O1 (stereo not drawn)	43*[inhibitor]	0	-18	47*[inhibitor]	105	7	105
CCC(C)(C)c1ccc(OCCCC[n+]2cccc(C)c2)c(C(C)(C)CC)c1	107	x	44	191*	192	81*	111
CC(C)[C@H](NC(=O)NCc1cccs1)C(=O)O	2.0*[inhibitor]	0	-46	2.0*[inhibitor]	102	8	108
CC1CCC(C(C)C)C(OC(=O)Cn2c(-c3ccc(Cl)cc3)[n+](C)c3ccccc32)C1 (stereo not drawn)	98	0	-3	105	x	x	x
C[C@H]1CC[C@]2(O[C@@H](CCO)C[C@H](O)[C@H]2O)O1	103	0	-3	102	x	x	x
COc1ccc(S(=O)(=O)Cc2ccc(C(=O)O)o2)cc1	100	0	-1	99	x	x	x
CC1CCN(CCCNC(=O)c2ccc(Cn3c(=S)[nH]c4ccc(Br)cc4c3=O)cc2)CC1	103	0	38	166*	190	50	108
CC(C)CNC(=S)Nc1ccc(Oc2ccccc2)cc1	101	0	9	109	x	x	x
Cc1ccc(S(=O)(=O)Cn2nnnc2C(c2ccc(F)cc2)N2CCC(C(N)=O)CC2)cc1 (stereo not drawn)	98	0	3	101	x	x	x
COCc1nnc(NC(=O)CCc2ccccc2)s1	2.0*[inhibitor]	0	-18	2.0*[inhibitor]	101	-4	100
CCCCNC(=S)N(C)/N=C/c1ccc(OCC(=O)Nc2c(C)cc(C)cc2C)c(OC)c1	129*	0	-1	98	107	0	104
COc1ccc2c(c1)c(C(C)=O)c(C)n2-c1ccccc1	76*[inhibitor]	2	-8	86	104	4	110
Cc1ccc(Nc2c(-c3ccco3)nc3nc(C)cc(C)n23)cc1	119	2	-1	97	x	x	x
COc1ccc(C(CCNCc2ccc(OC(C)C)cc2)C(C)C)cc1 (stereo not drawn)	102	0	15	126	x	x	x
